Among the data in PubChem BioAssay (EPA / NIEHS) are AC50 and outcome values, retold here.

Records with an inconclusive call do not appear. Activity calls are given as the source filed them. Rule for the calls: active = hit-call score of the fitted dose curve at least 0.9, where 1 is the maximum; inconclusive = response in the unintended direction; inactive = score below 0.9.

What is called AC50 is the midpoint of the concentration-response curve, whichever way the signal moves.

The target in this experiment is Retinoic acid receptor RXR-alpha (Homo sapiens) (UniProt P19793). The experiment is described as follows: ATG_RXRa_TRANS: Attagene TRANS-FACTORIAL HepG2 Assay for human Retinoid X Receptor alpha (RXRa) (AID 2283012). The essentials: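 Measures exogenous chimeric NR-GAL4 activity in transfected HepG2 liver cells after 24 h of dosing. Induced reporter mRNA was detected by RT-PCR with capillary electrophoresis, and gain of signal was analysed against DMSO.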
Retinoic acid receptor RXR-alpha (Homo sapiens), sequence (P19793 whole entry, looked up, the tested form may be a part): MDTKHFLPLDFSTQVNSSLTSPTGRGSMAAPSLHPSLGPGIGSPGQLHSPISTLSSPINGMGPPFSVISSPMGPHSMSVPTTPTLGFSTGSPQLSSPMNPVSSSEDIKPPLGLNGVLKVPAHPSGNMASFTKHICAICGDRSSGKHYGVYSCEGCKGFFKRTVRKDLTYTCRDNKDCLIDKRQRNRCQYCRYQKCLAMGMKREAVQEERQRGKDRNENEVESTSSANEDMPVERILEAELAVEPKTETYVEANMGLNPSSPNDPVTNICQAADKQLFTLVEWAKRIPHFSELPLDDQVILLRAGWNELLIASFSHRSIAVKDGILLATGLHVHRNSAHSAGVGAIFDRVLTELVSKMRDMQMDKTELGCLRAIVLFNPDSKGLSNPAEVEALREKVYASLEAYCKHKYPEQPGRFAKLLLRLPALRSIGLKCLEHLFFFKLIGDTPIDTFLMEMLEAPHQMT
In the case of `O=C1CCCC=CCCCCCCCCCC1`, the concentration at half-maximal activity (AC50) is 24.4 µM (active).
Regarding `C=CC(=O)OCCC#N`, the call was inactive.
The same measure, in the same setting: the result for `CC(C)(C)c1ccc(C(=O)O)cc1` reads “inactive”.
With `O=C(Nc1ccc([N+](=O)[O-])cc1)Nc1ccc([N+](=O)[O-])cc1` (tested in a mixture with another compound), the call was inactive.
Same read-out and setting: with `CC=Cc1ccc(OC)c(OC)c1` the entry was “inactive”.
Regarding `N#Cc1ccc(CC(=O)c2cccc(C(F)(F)F)c2)cc1`, the AC50 was 26.4 µM (active).
Consider `CC(C)CCOC(=O)c1ccccc1`, for which the compound was called inactive.
For the compound `CCCCCCCCSCCO`, the result was inactive.
As for `COC(C)(C)CC(C)=O`, the compound was called inactive.
Consider `O=C(CS)OCCOC(=O)CS`, for which the outcome was inactive.
Still for that read-out and setting: the result for `Cc1ccc(C)o1` reads “inactive”; that for `CC(C)NCC(O)COc1ccc(CC(N)=O)cc1` (configuration not stated), “inactive”; that for `C=CCCCCCCCCCC`, “inactive”.
Same read-out and setting: the result for `CCCSc1ccc2nc(NC(=O)OC)[nH]c2c1` reads “inactive”; that for `CC1(C)C(=O)N(Cl)C(=O)N1Br`, “inactive”.
For `CCc1cc(C(C)(C)C)c(O)c(C(C)(C)C)c1`, the AC50 was 11.3 µM (active).
As to `CN1CCOCC1`, the compound was called inactive.
Turning to `Cc1ccc2c(c1)C(=O)OC2=O`, the outcome was inactive.
Still for that read-out and setting: the result for `CC(=O)O[C@H]1C[C@@H]2CC[C@@]1(C)C2(C)C` reads “inactive”.
Still for that read-out and setting: with `C=C(CC(=O)O)C(=O)O` the entry was “inactive”; with `CC(C)=CCCC(C)CC(=O)O` (configuration not stated), “inactive”.
On the same count and under the same terms, with `CC(=O)OCCCc1ccccc1` the entry was “inactive”; with `CC(=O)NCCO`, “inactive”.
In the case of `COc1ccc(N)c([N+](=O)[O-])c1`, the compound was classed as inactive.
For `CCCCCCCC(=O)OCCCCCC`, the compound was classed as inactive.
On the same count and under the same terms, the result for `CCCOC(=O)c1c(Cl)c(Cl)c(Cl)c(Cl)c1C(=O)OCCC` reads “inactive”; that for `Cc1ncc([N+](=O)[O-])n1CCO`, “inactive”.
